Values joined by “and” are separate entries in the source; they are usually repeats but may differ in a detail not shown here. Equal entries are not always repeated. Records with an inconclusive call do not appear. Active and inactive are the calls of the source. Rule for the calls, unless noted: active = hit-call score of the fitted dose curve at least 0.9, where 1 is the maximum; inactive = score below 0.9.
Legend:
[1] = CCTE_Mundy_HCI_hNP1_CellTiter: CCTE's Cell Titer-Glo 2 Assay in human neuroprogenitor cells for Viability, Mundy Lab (AID 2284241; active = hit-call score of the fitted dose curve at least 0.9, where 1 is the maximum;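 for AC50: a hit is a drop in ATP luminescence versus DMSO meaning reduced viability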)
Outline: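 Viability read as luminescent ATP content (CellTiter-Glo, 30 min room temperature) twenty-four hours after dosing, relative to DMSO. Cells: WA09-derived hNP1 neuroprogenitors on poly-L-ornithine/laminin, plated 40 to 44 hours before chemical.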

[2] = CCTE_Mundy_HCI_Cortical_Synap_Neur_Matur_NeuronCount: CCTE's Synaptogenesis and Neurite Maturation Assay in rat cortical cells for Neuron Count, Mundy Lab (AID 2284242; active = hit-call score of the fitted dose curve at least 0.9, where 1 is the maximum;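 for AC50: neuron number from Hoechst nuclei and MAP2 staining by high-content imaging; hits reduce neuron count versus DMSO baseline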)
Outline: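 Rat primary cortical cells received AraC at DIV 5 to arrest glia, then were dosed with chemicals at DIV 7 through DIV 12. Fixed cells were stained for nuclei, MAP2 and synaptophysin, and neurons were counted by high-content imaging relative to DMSO.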

[3] = read-out: Interleukin 17F (IL17F), IL17F (gene 112744); assay: BSK_BT_xIL17F: BioMAP Diversity Plus: BT Assay for Interleukin 17F (IL17F) Biomarker Activity (AID 2284243); details: primary human B cells with PBMC
Outline: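 Secreted IL-17F, read on LumineX xMAP beads, was taken as the endpoint. Cultures combined human B cells and peripheral blood mononuclear cells, sampled 24 hours after dosing, with DMSO serving as negative control.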

[4] = read-out: Actin alpha 1 (ACTA1), ACTA1 (gene 58); assay: BSK_MyoF_ACTA1: BioMAP Diversity Plus: MyoF Assay for Actin alpha 1 (ACTA1) Biomarker Activity (AID 2284244); details: primary human lung fibroblasts
Outline: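 Human lung fibroblasts (MyoF system) dosed with test chemical for 24 h; α-SMA measured by ELISA. Gain of signal fitted relative to DMSO negative control as baseline.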

[5] = read-out: Interleukin 2 (IL2), IL2 (gene 3558); assay: BSK_BT_xIL2: BioMAP Diversity Plus: BT Assay for Interleukin 2 (IL2) Biomarker Activity (AID 2284245); details: primary human B cells with PBMC
Outline: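 Human B cells co-cultured with PBMC, exposed to test chemical for 24 h. Secreted IL-2 quantified by Luminex xMAP bead immunoassay; activity fitted in the positive direction relative to DMSO vehicle baseline.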

[6] = read-out: Collagen IV, COL4A1 (gene 1282); assay: BSK_MyoF_CollagenIV: BioMAP Diversity Plus: MyoF Assay for Collagen IV Biomarker Activity (AID 2284247); details: primary human lung fibroblasts
Outline: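 Primary human lung fibroblasts were exposed to test chemicals and sampled 24 h after dosing. Collagen IV levels were measured by ELISA and fitted in the positive direction against DMSO as negative control and baseline.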

[7] = read-out: Monokine induced gamma interferon (MIG), CXCL9 (gene 4283); assay: BSK_KF3CT_MIG: BioMAP Diversity Plus: KF3CT Assay for Monokine induced gamma interferon (MIG) Biomarker Activity (AID 2284248); details: primary human keratinocytes with fibroblasts
Outline: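 ELISA read-out of MIG after 24 h chemical exposure of human skin primary co-culture (keratinocytes, foreskin fibroblasts). Gain of signal relative to DMSO negative control was analysed.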

[8] = read-out: Vascular cell adhesion molecule 1 (VCAM1), VCAM1 (gene 7412); assay: BSK_BF4T_VCAM1: BioMAP Diversity Plus: BF4T Assay for Vascular cell adhesion molecule 1 (VCAM1) Biomarker Activity (AID 2284249); details: primary human bronchial epithelial cells with fibroblasts
Outline: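 Human bronchial epithelial cell and dermal fibroblast co-culture exposed 24 h. VCAM-1 measured by ELISA; parallel SRB total-protein staining for cytotoxicity. Fitted in positive direction relative to DMSO.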

[9] = read-out: Interferon-inducible T-cell alpha chemoattractant (ITAC), CXCL11 (gene 6373); assay: BSK_hDFCGF_ITAC: BioMAP Diversity Plus: hDFCGF Assay for Interferon-inducible T-cell alpha chemoattractant (ITAC) Biomarker Activity (AID 2284251); details: primary human foreskin fibroblasts
Outline: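 Primary human foreskin fibroblasts (hDFCGF system) treated for 24 h; I-TAC quantified by ELISA. Gain-direction fitting versus DMSO; parallel SRB staining of total protein flagged overt cytotoxicity.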

[10] = read-out: Plasminogen activator inhibitor-1 (PAI1), SERPINE1 (gene 5054); assay: BSK_KF3CT_PAI1: BioMAP Diversity Plus: KF3CT Assay for Plasminogen activator inhibitor-1 (PAI1) Biomarker Activity (AID 2284252); details: primary human keratinocytes with fibroblasts
Outline: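 Human primary keratinocyte/foreskin fibroblast co-culture was dosed with compound and sampled at 24 h. PAI-1 was quantified by ELISA, with activity fitted in the positive direction relative to DMSO vehicle as baseline.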

[11] = read-out: Interleukin-8 (IL8), CXCL8 (gene 3576); assay: BSK_KF3CT_IL8: BioMAP Diversity Plus: KF3CT Assay for Interleukin-8 (IL8) Biomarker Activity (AID 2284254); details: primary human keratinocytes with fibroblasts
Outline: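 IL-8 read-out: ELISA, 24 h post-dose, human skin primary co-culture (keratinocytes + foreskin fibroblasts). DMSO = baseline; positive-direction fit.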

[12] = read-out: Plasminogen activator inhibitor-1 (PAI1), SERPINE1 (gene 5054); assay: BSK_MyoF_PAI1: BioMAP Diversity Plus: MyoF Assay for Plasminogen activator inhibitor-1 (PAI1) Biomarker Activity (AID 2284256); details: primary human lung fibroblasts;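 note: PAI-1 protein level measured by ELISA in fibroblast cultures; PAI-1 read 24 h after compound addition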
Outline: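 MyoF lung fibroblasts, human primary; compound 24 h; PAI-1 ELISA; positive-direction fit vs DMSO baseline; parallel SRB total-protein staining for cytotoxicity.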

CD69, CD69 (gene 969) = assay: BSK_IMphg_CD69: BioMAP Diversity Plus: IMphg Assay for CD69 Biomarker Activity (AID 2284257); details: primary human endothelial cells with macrophages
Outline: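 Human venular endothelial cells co-cultured with macrophages; CD69 quantified by ELISA 24 h after compound addition. Activity fitted in the positive direction relative to DMSO baseline; cytotoxicity tracked in parallel cultures via SRB total-protein staining.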

[13] = read-out: Eotaxin 3, CCL26 (gene 10344); assay: BSK_BF4T_Eotaxin3: BioMAP Diversity Plus: BF4T Assay for Eotaxin 3 Biomarker Activity (AID 2284258); details: primary human bronchial epithelial cells with fibroblasts
Outline: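 Co-culture of human bronchial epithelial cells and dermal fibroblasts, exposed to chemicals for 24 h versus DMSO. Eotaxin-3 quantified by ELISA; cytotoxicity checked in parallel cultures by sulforhodamine B total-protein staining.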

[14] = read-out: Monocyte Chemoattractant Protein-1 (MCP1), CCL2 (gene 6347); assay: BSK_BF4T_MCP1: BioMAP Diversity Plus: BF4T Assay for Monocyte Chemoattractant Protein-1 (MCP1) Biomarker Activity (AID 2284259); details: primary human bronchial epithelial cells with fibroblasts
Outline: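 Co-culture of bronchial epithelial cells and dermal fibroblasts dosed with chemical; MCP-1 measured by ELISA 24 h later. Activity fitted in positive direction versus DMSO; cytotoxicity checked by SRB staining in parallel cultures.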

[15] = read-out: Intercellular Adhesion Molecule 1 (ICAM1), ICAM1 (gene 3383); assay: BSK_BF4T_ICAM1: BioMAP Diversity Plus: BF4T Assay for Intercellular Adhesion Molecule 1 (ICAM1) Biomarker Activity (AID 2284260); details: primary human bronchial epithelial cells with fibroblasts
Outline: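 Co-culture of human bronchial epithelial cells and dermal fibroblasts exposed 24 h to chemical; cell-surface ICAM-1 quantified by ELISA. Parallel SRB total-protein staining assessed cytotoxicity; activity fitted relative to DMSO.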

[16] = read-out: Interleukin-8 (IL8), CXCL8 (gene 3576); assay: BSK_MyoF_IL8: BioMAP Diversity Plus: MyoF Assay for Interleukin-8 (IL8) Biomarker Activity (AID 2284261); details: primary human lung fibroblasts
Outline: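 Lung fibroblasts (human primary) → chemical exposure → 24 h → IL-8 measured by ELISA. Signal increase scored versus DMSO control.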

CD90, THY1 (gene 7070) = assay: BSK_BF4T_CD90: BioMAP Diversity Plus: BF4T Assay for CD90 Biomarker Activity (AID 2284262); details: primary human bronchial epithelial cells with fibroblasts
Outline: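 Co-culture of human bronchial epithelial cells and dermal fibroblasts, 24 h compound exposure. Cell-surface CD90 measured by ELISA relative to DMSO; parallel SRB total-protein staining for cytotoxicity.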

[17] = read-out: Interleukin-8 (IL8), CXCL8 (gene 3576); assay: BSK_BF4T_IL8: BioMAP Diversity Plus: BF4T Assay for Interleukin-8 (IL8) Biomarker Activity (AID 2284263); details: primary human bronchial epithelial cells with fibroblasts
Outline: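 Human bronchial epithelial cells with dermal fibroblasts co-culture; IL-8 measured by ELISA 24 hours after dosing, fitted vs DMSO. Cytotoxicity tracked in parallel cultures by SRB total-protein staining.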

Decorin, DCN (gene 1634) = assay: BSK_MyoF_Decorin: BioMAP Diversity Plus: MyoF Assay for Decorin Biomarker Activity (AID 2284265); details: primary human lung fibroblasts
Outline: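 ELISA readout of decorin, 24 h post-dosing; primary human lung fibroblast (MyoF) culture; gain-of-signal fit vs DMSO baseline.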

Measured: AC50

C[C@]12C=CC(=O)C=C1CC[C@H]1[C@@H]3C[C@@H](O)[C@](O)(C(=O)CO)[C@@]3(C)C[C@H](O)[C@@]12F
active: [1] 25.6 µM | [2] 3.75 µM

CCCC(CCC)C(=O)O
inactive: [1] | [2]

FC(F)=C(F)C(F)(F)C(F)(F)C(F)(F)C(F)(F)C(F)(F)C(F)(F)F
not listed: [2]
inactive: all other assays above

O=C(Cl)C(F)(F)C(F)(F)C(F)(F)C(=O)Cl
not listed: [2]
inactive: all other assays above

OCCC(F)(F)C(F)(F)C(F)(F)C(F)(F)F
not listed: [1] | [2]
inactive: all other assays above

C[Si](C)(C)C(F)(F)C(F)(F)C(F)(F)F
not listed: [1] | [2]
inactive: all other assays above

Nc1ccn([C@@H]2O[C@H](CO)[C@@H](O)[C@@H]2O)c(=O)n1
inactive: [1]
active: [2] 4.39 µM and 3.57 µM

COc1cc2c(c(OC)c1OC)-c1ccc(OC)c(=O)cc1[C@@H](NC(C)=O)CC2
active: [1] 0.0224 µM | [2] 0.0339 µM

NC(=O)N1c2ccccc2C=Cc2ccccc21
inactive: [1]

NCC(F)(F)C(F)(F)C(F)(F)C(F)(F)F
not listed: [1] | [2]
inactive: all other assays above

S=P(N1CC1)(N1CC1)N1CC1
inactive: [4] | [5] | [6] | [12] | [16] | Decorin, DCN (gene 1634)
active: [3] 20.9 µM

Cn1cc[nH]c1=S
inactive: [1]
